Hits are enriched below; roughly 4.1% of the tested compounds scored in any of these assays.
ssDAF-12 act – S. stercoralis DAF-12 activation, primary screen. activation, % at 6.8 µM. 370,000 compounds, 1% hits. HEK293 ssDAF-12/GRIP1 lit1-tk-luc reporter, luminescence; % of 3 µM dafachronic acid response. AID 652126;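 active = activation above the mean over all tested compounds plus 3 SD, cut at about 0.9% in these data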;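 also: 0% = DMSO-only wells and 100% = 3 µM delta7-dafachronic acid wells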
hgDAF-12 ag – agonists of H. glycines DAF-12 nuclear receptor. activation, % at 6.8 µM. HEK293 GAL4-hgDAF12 UAS-luciferase reporter, agonist luminescence; normalized to butyrate control. AID 687014. 370,000 compounds, 1.8% hits;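 active = activation above a cutoff set at the mean of all screened compounds plus 3 SD, cut at about 10% in these data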;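 also: 0% = DMSO wells and 100% = sodium butyrate wells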
DAX1 inh-1 – DAX1 (NR0B1) inhibition, primary screen; inhibition, % at 6.8 µM; HEK293T StAR-luciferase reporter, SF-1/DAX-1 repression relief; AID 652010; 370,000 compounds, 1.1% hits;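 active = inhibition above the mean over all tested compounds plus 3 SD, cut at about 3.6% in these data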;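 also: 0% = DAX-1 cells with DMSO and 100% = cells lacking DAX-1 with DMSO; higher inhibition means more luminescence from relief of DAX-1 repression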
DAX1 inh-2 – inhibits human nuclear receptor DAX1; P51843; AID 504766; inhibition, % at 6.75 µM; HEK293 Gal4-DAX1 luciferase reporter, luminescence; 340,000 compounds, 0.99% hits;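 active = inhibition above the mean over all tested compounds plus 3 SD, cut at about 4.2% in these data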;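 also: 0% = DAX1-transfected cells with DMSO and 100% = empty-vector control cells with DMSO; inhibition shows as a rise in luminescence from relieved DAX1 repression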
Target sequence (P51843 207-470 limits assumed): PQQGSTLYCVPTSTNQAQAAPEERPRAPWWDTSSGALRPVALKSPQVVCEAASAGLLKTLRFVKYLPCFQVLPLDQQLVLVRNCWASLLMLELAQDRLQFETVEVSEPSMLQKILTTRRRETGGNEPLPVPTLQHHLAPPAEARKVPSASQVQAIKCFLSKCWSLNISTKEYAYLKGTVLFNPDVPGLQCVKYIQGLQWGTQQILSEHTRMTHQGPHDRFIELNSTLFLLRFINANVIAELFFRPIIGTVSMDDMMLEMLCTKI
hcDAF-12 act – H. contortus DAF-12 activation, primary screen; HEK293 hcDAF-12 lit1-tk-luc reporter, luminescence; 0% DMSO, 100% Δ7-dafachronic acid; activation, % at 6.8 µM; 370,000 compounds, 1.4% hits; AID 652067;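 active = activation above the mean of all tested compounds plus 3 SD, cut at about 5.5% in these data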;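 also: 100% = response to 3 µM Δ7-dafachronic acid high control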
PolyA inhibitor – blocks polyadenylation in yeast reporter cells | S. cerevisiae SKY197-pL101 polyadenylation reporter, beta-gal luminescence; efflux-impaired pdr1/pdr3 knockout yeast; score 100 = 6 SD above DMSO | activity score, % at 12 µM | 300,000 compounds, 0.02% hits | AID 1875;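 active = lowest replicate activity score at least 50, where 100 means six control SD above control mean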;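 also: yeast exposed to compound for 9 h at 30 °C; higher score means more reporter readthrough which indicates perturbed polyadenylation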
Active calls of the source: *.

How did Cc1cc(O)c(C(=O)c2ccccc2C(=O)O)cc1C do in these assays?
ssDAF-12 act: -1; hgDAF-12 ag: 0; DAX1 inh-1: 0; DAX1 inh-2: 1; hcDAF-12 act: 6.4*; PolyA inhibitor: -1

How did COc1ccccc1N=c1oc2cc(O)ccc2cc1C(N)=O do in these assays?
ssDAF-12 act: -1; hgDAF-12 ag: 8; DAX1 inh-1: 1; DAX1 inh-2: -1; hcDAF-12 act: 0; PolyA inhibitor: 12

What do the screens show for `Cc1ccccc1-c1nc(-c2cccnc2)no1`?
ssDAF-12 act: 1; hgDAF-12 ag: 10*; DAX1 inh-1: 0; DAX1 inh-2: 2; hcDAF-12 act: 6.1*; PolyA inhibitor: -32

How did O=C(/C=C/c1ccccc1)C1=C(O)C(=O)N(CCO)C1c1ccccc1[N+](=O)[O-] (stereo not drawn) do in these assays?
ssDAF-12 act: 1; hgDAF-12 ag: 3; DAX1 inh-1: 1; DAX1 inh-2: -1; hcDAF-12 act: 4; PolyA inhibitor: -13

Results for CCOc1ccc(C2CC(c3cccc(OC)c3)Nc3nc(N)nn32)cc1 (stereo not drawn) ?
ssDAF-12 act: -1; hgDAF-12 ag: 0; DAX1 inh-1: 2; DAX1 inh-2: 4.7*; hcDAF-12 act: -1; PolyA inhibitor: -11

What do the screens show for `Nc1ccccc1Nc1cc(-c2ccccc2)[nH]n1`?
ssDAF-12 act: -1; hgDAF-12 ag: 10; DAX1 inh-1: 2; DAX1 inh-2: 1; hcDAF-12 act: 6.0*; PolyA inhibitor: -8

Results for CC(=O)Nc1ccc(C(=O)N/N=C/c2ccccc2OCc2ccccc2)cc1 ?
ssDAF-12 act: -1; hgDAF-12 ag: 7; DAX1 inh-1: 0; DAX1 inh-2: 4.3*; hcDAF-12 act: -1; PolyA inhibitor: -4

Results for Cc1cc(O)c2c(c1)C(=O)c1cc(O)cc(O)c1C2=O ?
ssDAF-12 act: -1; hgDAF-12 ag: -1; DAX1 inh-1: 1; DAX1 inh-2: 0; hcDAF-12 act: -2; PolyA inhibitor: -6

Results for Nc1ccc(Cc2ccc([N+](=O)[O-])cc2)cc1 ?
ssDAF-12 act: -1; hgDAF-12 ag: 0; DAX1 inh-1: -1; DAX1 inh-2: 5.2*; hcDAF-12 act: 2

Results for CC(C)(C)N(NC(=O)Nc1ccccc1)C(=O)c1ccccc1Cl ?
ssDAF-12 act: -1; hgDAF-12 ag: 0; DAX1 inh-1: 0; DAX1 inh-2: 6.3*; hcDAF-12 act: 0; PolyA inhibitor: -1

What do the screens show for `COc1ccc(-c2c(NC(=O)c3ccco3)n(-c3ccccc3)nc(C)c2=O)cc1`?
ssDAF-12 act: -1; hgDAF-12 ag: -1; DAX1 inh-1: 1; DAX1 inh-2: 4.8*; hcDAF-12 act: 1; PolyA inhibitor: 28

How did CCCCNC(=O)NS(=O)(=O)c1ccc(NC(=O)CSc2nnc(-c3ccc(Cl)cc3)n2N)cc1 do in these assays?
ssDAF-12 act: -1; hgDAF-12 ag: 0; DAX1 inh-1: -1; hcDAF-12 act: 4

What do the screens show for `O=C(Nc1ccc([N+](=O)[O-])cc1)c1ccccc1F`?
ssDAF-12 act: -1; hgDAF-12 ag: 12*; DAX1 inh-1: 2; DAX1 inh-2: 2; hcDAF-12 act: 2; PolyA inhibitor: -14

How did CC(C)(C)c1ccc(C(=O)Nn2cnnc2)cc1 do in these assays?
ssDAF-12 act: 1.0*; hgDAF-12 ag: 5; DAX1 inh-1: 0; DAX1 inh-2: 3; hcDAF-12 act: 4; PolyA inhibitor: -7

How did CC(=O)C1=CCN(C)CC1 do in these assays?
ssDAF-12 act: -2; hgDAF-12 ag: 3; DAX1 inh-1: 0; hcDAF-12 act: 0

Results for COc1cc(C(=O)Oc2c(OC)cc(C(=S)N3CCOCC3)cc2OC)cc(OC)c1OC ?
ssDAF-12 act: -2; hgDAF-12 ag: -3; DAX1 inh-1: 0; DAX1 inh-2: 5.0*; hcDAF-12 act: -1; PolyA inhibitor: 14

Results for CC(=O)c1ccc(NC(=O)Nc2cccc3ccccc23)cc1 ?
ssDAF-12 act: 0; hgDAF-12 ag: 4; DAX1 inh-1: 3.7*; DAX1 inh-2: 1; hcDAF-12 act: -1

What do the screens show for `COC(=O)Cc1nnn2c1CC(OC)c1ccccc1-2` (stereo not drawn)?
ssDAF-12 act: 0; hgDAF-12 ag: 3; DAX1 inh-1: 0; hcDAF-12 act: 4

How did COCCCn1c(=O)c2sccc2n(Cc2ccc(C)cc2)c1=O do in these assays?
ssDAF-12 act: 1.0*; hgDAF-12 ag: -2; DAX1 inh-1: 0; DAX1 inh-2: 0; hcDAF-12 act: -1; PolyA inhibitor: -20

What do the screens show for `COc1ccc(-n2c(SCC(N)=O)nnc2-c2ccco2)cc1`?
ssDAF-12 act: 1; hgDAF-12 ag: 5; DAX1 inh-1: 1; DAX1 inh-2: 4.5*; hcDAF-12 act: 4; PolyA inhibitor: -1

What do the screens show for `CCOC(=O)c1cc(C)sc1/N=C/C1C(=O)CC(C)(C)CC1=O`?
ssDAF-12 act: -1; hgDAF-12 ag: 3; DAX1 inh-1: 0; DAX1 inh-2: 0; hcDAF-12 act: -2; PolyA inhibitor: 11

How did C#CCCC(=O)O[C@H]1CCC[C@@]2(C(=O)N(Cc3ccccc3)c3ccccc32)[C@H]1NC(=O)CCc1ccccc1 do in these assays?
ssDAF-12 act: 0; hgDAF-12 ag: -2; DAX1 inh-1: 0; hcDAF-12 act: -3

What do the screens show for `Cc1[nH]nc2c1C(c1ccc(F)cc1)N(Cc1ccccc1)C2=O` (stereo not drawn)?
ssDAF-12 act: -1; hgDAF-12 ag: 1; DAX1 inh-1: 0; hcDAF-12 act: 0

Results for CCc1nc(C)ccc1OCC(=O)N1CCc2c([nH]c3ccccc23)C1c1ccccn1 (stereo not drawn) ?
ssDAF-12 act: -1; hgDAF-12 ag: -2; DAX1 inh-1: -1; DAX1 inh-2: -1; hcDAF-12 act: 0; PolyA inhibitor: 10

What do the screens show for `Cc1ccc(Nc2n[nH]c(=S)s2)cc1`?
ssDAF-12 act: 0; hgDAF-12 ag: 6; DAX1 inh-1: 1; DAX1 inh-2: 2; hcDAF-12 act: 2

What do the screens show for `Cc1ccccc1C1CCC2(CC1)CCN(CC[C@@H](O)c1ccccc1)C2=O` (stereo partly drawn)?
ssDAF-12 act: -2; hgDAF-12 ag: 2; hcDAF-12 act: -1

Results for COc1ccccc1NC(=O)NC(N)=O ?
ssDAF-12 act: -1; hgDAF-12 ag: 3; DAX1 inh-1: 0; DAX1 inh-2: 4.3*; hcDAF-12 act: -1; PolyA inhibitor: 13

Results for COc1cc(/C=C/C(=O)OC(C)C(=O)NC2CCCCC2C)cc(Cl)c1OC (stereo not drawn) ?
ssDAF-12 act: -1; hgDAF-12 ag: -1; DAX1 inh-1: 0; DAX1 inh-2: 6.9*; hcDAF-12 act: -1; PolyA inhibitor: 5

What do the screens show for `O=C(/C=C/c1ccc2c(c1)OCCCO2)c1ccccc1O`?
ssDAF-12 act: 0; hgDAF-12 ag: 11*; DAX1 inh-1: 2; DAX1 inh-2: 3; hcDAF-12 act: 2; PolyA inhibitor: -28

Source: PubChem
